Molecules are shown by their SMILES. Results filed as inconclusive are left out. Calls of active or inactive are those of the source. Unless noted, the call rests on the fitted dose curve; in most records, active means well fitted curve in the direction sought with a large enough effect; inconclusive means small, poorly fitted or top-dose-only effect, or another doubt; inactive means no such curve, though single readings can be large; an effect the other way counts as inactive or inconclusive.

For experiment [1], the system named is Zika virus NS2B-NS3 protease (linked construct). Description: Primary screen NINDS Rhodamine qHTS for Zika virus inhibitors (AID 1347160). Further: nearly all actives have a fitted effect of over 55% in size. Further: potency means the concentration at half of the fitted maximal effect. An outline of the steps:
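Kinetic fluorescence (Ex 480 nm, Em 540 nm) over 15 min with 1.5 microM Rhodamine110 peptide and 25 nM linked protease.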
In general terms: In qHTS, concentration-response curves come from the screen itself.

Experiment [2] in a line: HEK-293 Cancer Cell Toxicity qHTS against the NCATS CANVASS Library (AID 1347355). Further: nearly all actives have a fitted effect of over 65% in size. Further: potency means the concentration at half of the fitted maximal effect. On activity change, negative = cytotoxicity: on the % scale 0 is the no-effect control and ±100 the full control effect. An outline of the steps:
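Cells at 1000/well were given compound 4 h after plating in an 11-point series. Viability was read by CellTiter-Glo luminescence after 72 h at 37 degrees C.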

Experiment [3] is described as follows: qHTS for Hypoxia signaling pathway (HIF-1) antagonists against the NCATS CANVASS Library (AID 1347374). Further: nearly all actives have a fitted effect of over 60% in size. Further: potency means the concentration at half of the fitted maximal effect.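 On activity change, negative = inhibition: HRE-bla ME-180 cells stimulated with cobalt chloride to stabilize HIF-1alpha; on the % scale 0 is the no-effect control and ±100 the full control effect.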 An outline of the steps:
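HRE-bla ME-180 cells in medium with 0.5% dialyzed FBS received compounds (11-point series) plus CoCl2 (60 uM addition stock) for 17 hrs at 37C. Beta-lactamase activity read with CCF4 (405 nm ex, 460/530 nm em); CellTiter-Glo viability measured in same wells.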

The nature of experiment [4]: Secretion counterscreen for inhibitors of the SERCaMP assay screened against the NCATS CANVASS Library (AID 1347390).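 Further: light from luciferase secreted into medium read as a measure of general secretion.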 Further: potency means the concentration at half of the fitted maximal effect. On activity change, negative = inhibition: on the % scale 0 is the no-effect control and ±100 the full control effect. In a few lines: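 SH-SY5Y cells expressing constitutively secreted GLuc, 1000 cells/well, attached 4 h at 37C, then exposed to compounds (0.001 - 77 uM, 11-pnt series) for 20 h. Coelenterazine added; luminescence read to flag secretory-pathway interferers.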
Background: Counterscreens check selectivity or assay interference.

Experiment [5] is described as follows: qHTS for Antimalaria activity screened against the NCATS CANVASS Library (AID 1347380). Further: nearly all actives have a fitted effect of over 40% in size. Further: potency means the concentration at half of the fitted maximal effect.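 On activity change, negative = inhibition: Plasmodium falciparum strain Dd2 asexual parasites grown in red blood cells.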 An outline of the steps:
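Red blood cells infected with P. falciparum Dd2 (2.5% hematocrit final, 0.3% parasitemia) were exposed to compounds in an 11-point qHTS series for 72 hr at 37C under 5% O2 and 5% CO2. Lysis buffer with SYBR Green was then added for 18 hr, and fluorescence was read at 485/535 nm.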

The nature of experiment [6]: qHTS for inhibitors of Wild type Zika virus screened against the NCATS CANVASS Library (AID 1347396).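 Further: ATP luminescence of surviving cells so rescue from viral cell killing; on the % scale 0 is the no-effect control and ±100 the full control effect.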 In a few lines:
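Protection against wild-type Zika cytopathic effect is measured in African green monkey Vero 766 cells exposed to an 11-point compound series. Surviving cells are quantified by CellTiter Glo luminescence after 72 h.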

Experiment [7] is described as follows: qHTS to identify inhibitors of the type 1 interferon - major histocompatibility complex class I in skeletal muscle: primary screen against the NCATS Mechanism Interrogation Plate v5.0 (MIPE) Libary (AID 1347411).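 Further: plate controls were vehicle for no effect and reference inhibitor for full effect; nearly all actives have a fitted effect of over 65% in size.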 An outline of the steps:
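Immortalized human myoblasts (C25cl48) with HiBit knocked into endogenous HLA-B*08:01 were stimulated with 4 ng/ml IFN-beta and given compounds in 11-point 1:3 titration from 46 uM. After 24 h at 37 C, lytic HiBiT luminescence was read.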

A short description of experiment [8]: KB-8-5-11 Cancer Cell Toxicity qHTS against the NCATS CANVASS Library (AID 1347364). Further: nearly all actives have a fitted effect of over 75% in size. Further: potency means the concentration at half of the fitted maximal effect. An outline of the steps: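 KB-8-5-11 cells, 500/well in DMEM + 10% FBS, given compounds in an 11-point series. Incubated 72 h at 37 °C. Viability by CellTiter-Glo luminescence. Confirmation also run with 1 uM tariquidar.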
A short description of experiment [9]: qHTS for activators of Nrf2/ARE signaling pathway screened against the NCATS CANVASS Library (AID 1347391). Further: nearly all actives have a fitted effect of over 60% in size. Further: potency means the concentration at half of the fitted maximal effect. An outline of the steps: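 ARE-bla HepG2 beta-lactamase reporter cells exposed to compounds for 16 h at 37C; CCF4 substrate 2 h, fluorescence at ex 405 nm, em 460/530 nm. Viability by CellTiter-Glo luminescence.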
Experiment [10] in a line: UWB1.289 Cancer Cell Toxicity qHTS against the NCATS CANVASS Library (AID 1347347). Further: on the % scale 0 is the no-effect control and ±100 the full control effect; nearly all actives have a fitted effect of over 60% in size. In a few lines:
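Viability was assessed by adding CellTiter-Glo reagent to treated cultures and reading luminescence after 15min at room temperature. Treatment lasted 72 h at 37 degrees C/5% CO2, using an 11-point series on 1000 cells/well.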

Experiment [11] can be described thus: qHTS for Inflammasome Signaling Inhibitors: IL-1-beta AlphaLISA screen against the NCATS CANVASS Library (AID 1347379).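 Further: human THP-1 cells primed with LPS then triggered with ATP.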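 On activity change, negative = inhibition: secreted IL-1B measured as AlphaLISA emission at 615 nm; on the % scale 0 is the no-effect control and ±100 the full control effect; lower signal means less IL-1B release which is the wanted effect.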 In a few lines: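 THP-1 cells pretreated 1 hr with compound (up to 57.5 uM final), then stimulated with LPS (250 ng/mL final) and ATP (1.25 mM final). Secreted IL-1B measured by AlphaLISA after 16 hr; glyburide as positive control.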
Experiment [12] in a line: Confirmation and Secondary Assay for Modulators of Hemoglobin Beta Chain Splicing at IVS2 654 locus (AID 910).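 Further: HeLa cells stably carrying EGFP split by mutant beta-globin IVS2-654 intron; per-well total GFP intensity by laser scanning cytometry after 2-day treatment; % of control where 0% means no effect.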 In a few lines:
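Readout: per-well total peak green fluorescence (488 nm ex, 500–520 nm em) from objects 5–250 µm, reflecting correct splicing of an EGFP-654 reporter. Compounds were applied for 2 days at 37 °C to overnight-plated HeLa EGFP-654 cells; controls were DMSO and 500 nM IVS2-654 PNA.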

Experiment [13] in a line: Confirmation and Secondary Assay for Modulators of Hemoglobin Beta Chain Splicing at IVS2 705 locus (AID 930).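 Further: HeLa cells stably expressing the EGFP-705 splicing reporter; GFP fluorescence per well restored by corrected splicing of the IVS2-705 intron in EGFP; % of control where 0% means no effect.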 In a few lines:
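Per-well GFP, captured at 1 x 8 µm resolution with 488 nm excitation, served as the read-out for HeLa EGFP-705 cells incubated 2 days with test compound versus DMSO.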

The nature of experiment [14]: qHTS Assay for Lipid Storage Modulators (AID 1519; calls by dose curve). Particulars: Drosophila S3 cells, BODIPY lipid droplet/cell ratio, laser cytometry, cells loaded with oleic acid. In a few lines:
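Cells seeded at 5,000 per well were treated with compounds over a concentration series and loaded with oleic acid (400 uM, as added). Lipid droplet fluorescence (488 nm excitation, 500-530 nm channel) was read by laser-scanning cytometry and normalized to 20 uM Triacsin C.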

For the compound `COc1ccc([C@@H]2CC(=O)c3c(cc(O)c(C/C=C(\C)CCC=C(C)C)c3O)O2)cc1`, the Potency in experiment [1] is 7.2 µM (active). The activity change, negative = cytotoxicity in experiment [2] was -14.6% [at 9.19 µM] (inactive). In addition, the activity change, negative = inhibition in experiment [3] was 8.62% [at 7.64 µM] (inactive); in [4], 35.7% [at 15.3 µM] (inactive).
Take `CCC(=O)CCCCC[C@@H]1NC(=O)[C@H]2CCCCN2C(=O)[C@H](C(C)C)NC(=O)[C@H](Cc2cn(OC)c3ccccc23)NC1=O`: the Potency is 13.9 µM (active) in experiment [1], 5.26 µM (active) in experiment [2] and 0.747 µM (active) in [5]. In experiment [3], the Potency result is “inactive”.
On to `C/C(=C\[C@H](C)C(=O)/C=C/CC1CC(=O)NC(=O)C1)[C@@H]1OC(=O)/C=C/CC/C=C/C[C@@H](O)[C@@H]1C`, for which the Potency in experiment [1] is 31.1 µM (active); in [2], 3.72 µM (active); in experiment [4], 10.8 µM (active). In [6], the result was inactive.
For the compound `CC1c2cccc(O)c2C(O)=C2C(=O)C3(O)C(O)=C(C(N)=O)C(=O)C(N(C)C)C3C(O)C21` (stereo unspecified), the Potency result in [7] was “inactive”.
In the case of `COc1cc([C@@H]2c3cc4c(cc3C[C@@]3(O[C@@H]5O[C@H](CO)[C@@H](O)[C@H](O)[C@H]5O)COC(=O)[C@H]23)OCO4)cc(OC)c1OC`, the Potency in [1] was 44 µM (active); in experiment [2], 0.0469 µM (active). The Potency entry in experiment [4] is “inactive”.
Consider `CC(C)=CCC/C(C)=C/Cc1cc([C@@H]2CC(=O)c3c(cc(O)c(CC=C(C)C)c3O)O2)ccc1O`, for which the Potency in [1] was 6.97 µM (active); in experiment [5], 16.7 µM (active); in [9], 20.9 µM (active). Moreover, the Potency result in [8] and in experiment [4] was “inactive” in each case. For the same compound, the compound was called inactive in experiment [6].
Consider `CN1CC[C@]23c4ccccc4N[C@H]1[C@]21CCN(C)[C@H]3Nc2ccccc21`, for which the Potency entry in [10], in experiment [2], in [8], in [11] and in experiment [5] was “inactive” in each case. Further, the call in [6] was inactive.
With `COC(=O)C1=C[C@]23C[C@@H](C)CC[C@@H]2[C@@]2(C)CC[C@@H](C(C)C)[C@@](O)(O3)[C@@H]12`, the Potency in experiment [1] was 44 µM (active); in experiment [8], 18.7 µM (active). Further, in experiment [11], the Potency result is “inactive”.
Regarding `CO[C@H]1/C=C/CCCCC(=O)O[C@@H](/C(C)=C/[C@H](C)C(=O)C[C@H](O)CC2CC(=O)NC(=O)C2)[C@@H](C)C1`, the Potency was 49.3 µM (active) in [1], 7.47 µM (active) in experiment [3], 9.41 µM (active) in experiment [5] and 17.2 µM (active) in experiment [4]. In addition, the Potency result in experiment [11] is “inactive”. In [6], the call was inactive.
As for `CN1CC[C@@]23c4ccccc4N[C@@H]1[C@@]21CCN(C)[C@@H]3Nc2ccccc21`, the Potency result in experiment [10], in [2], in experiment [8] and in experiment [9] was “inactive” each time. Further, the Potency in experiment [5] is 0.0075 µM (active). Also, the outcome in [6] was inactive.
For the compound `O=Cc1ccc2n1C[C@]1(C[C@H](O)[C@@H](CO)O1)OC2`, the Potency result in [10], in experiment [2], in experiment [8], in experiment [3], in experiment [5] and in experiment [4] was “inactive” each time. Further, the Potency result in [9] is “inactive”.
Regarding `CO/C=C/C(=O)c1cc2cnc3c(N)cc(=NC(=O)C(C)C)c([nH]1)c23`, the Potency in experiment [1] was 17.5 µM (active); in experiment [3] it was 0.0334 µM (active); in experiment [11] it was 0.968 µM (active); in [4] it was 1.72 µM (active). The Potency result in experiment [5] and in experiment [9] was “inactive” throughout.
As for `CC(C)=CC[C@H]1C[C@@]2(CC=C(C)C)C(=O)[C@](CC=C(C)C)(C(=O)C(C(=O)c3ccccc3)=C2O)C1(C)C`, the Potency in [1] is 4.4 µM (active); in experiment [3], 5.94 µM (active). Moreover, the Potency result in experiment [4] and in experiment [9] was “inactive” in each case. Besides, in experiment [6], the compound was called inactive.
With `COC(=O)c1cc2cc3c(c(O)c2c(=O)o1)OC1(CC3)CC2=C(O1)C(=O)c1c(O)c(OC)cc(OC)c1C2=O` (stereo unspecified), the values for the Potency in experiment [1], in experiment [3] and in experiment [9] were 2.47 µM (active), 14.9 µM (active) and 10.5 µM (active), respectively. In addition, in [5], the Potency result was “inactive”.
For the compound `CC1COC2=C1C(=O)C(=O)c1c2ccc2c1CCCC2(C)C` (stereo unspecified), the outcome in experiment [12] and in [13] was inactive. Also, the activity change, negative = inhibition in [14] (at 57.5 µM (top of the series)) was 2.92% (inactive). For the same compound, the figures for the max response in experiment [14] (measured here: cell count channel max response) and in experiment [14] (measured here: lipid channel max response) were -7.49% and -5.49%, respectively.
With `C/C(=C\[C@H](C)C(=O)C[C@H](O)CC1CC(=O)NC(=O)C1)[C@@H]1OC(=O)CCCC/C=C/C[C@@H](O)[C@@H]1C`, the Potency result in [1] and in [8] was “inactive” throughout. The Potency in experiment [2] is 7.43 µM (active); in experiment [3], 4.72 µM (active); in experiment [5] it was 4.72 µM (active).
On to `O=Cc1ccc2n1C[C@]1(OC2)O[C@H](CO)[C@@H](O)[C@@H]1O`, for which the Potency result in [10], in experiment [2], in experiment [11], in experiment [4] and in experiment [9] was “inactive” in each case. Also, the compound was classed as inactive in experiment [6].
`CC1(C)CC[C@]2(CO)CC[C@]3(C)C(=CCC4[C@@]5(C)CC[C@H](O)C(C)(C)C5CC[C@]43C)C2C1` (stereo partly specified): the Potency result in experiment [10] and in experiment [3] was “inactive” throughout. Moreover, the call in [6] was inactive.
Consider `O=C1CC(c2ccc(O)cc2)Oc2ccccc21` (stereo unspecified), for which the outcome in [12], in [13] and in experiment [6] was inactive. Also, the Potency result in [8] and in experiment [5] was “inactive” in each case.
Take `C[C@@]12CCC[C@@](C)(C(=O)O)[C@H]1C[C@@H](O)[C@@]13C[C@@H](CC[C@@H]21)[C@](C)(O)C3`: the Potency result in experiment [2], in experiment [8], in experiment [3], in [5], in [4] and in experiment [9] was “inactive” throughout. The outcome in experiment [6] was inactive.

The values are drawn from PubChem BioAssay (NCATS).
